# Only some compounds are listed: those with a hit (about 2.5% of all), similar ones and a draw of the others.
# PK Bst: pyruvate kinase (B. stearothermophilus) modulation. 51,000 tested, 1.2% active. Potency, µM. AID 361. purified pyruvate kinase, luminescence ATP production; ribose 5-phosphate activator present at AC10; in the data active = potency below about 11 µM; inconclusive = mostly about 12 µM to 25 µM;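 the screen sought inhibitors and activators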;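 also: scaled between full activation by ribose 5 phosphate and full inhibition by luteolin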
# FLuc inh: blocks Photinus pyralis firefly luciferase activity. Potency, µM (series often up to 57.1 µM), without a hit: top-dose activity change, negative = inhibition, hits mostly inhibitors. 72,000 tested, 2.2% active. purified firefly luciferase, luminescence, 8 min; active = well fitted inhibition curve with a large enough effect; inconclusive = small, poorly fitted or top-dose-only effect; also: nearly all actives have a fitted effect of over 40% in size
# Target sequence (P08659 whole entry, looked up): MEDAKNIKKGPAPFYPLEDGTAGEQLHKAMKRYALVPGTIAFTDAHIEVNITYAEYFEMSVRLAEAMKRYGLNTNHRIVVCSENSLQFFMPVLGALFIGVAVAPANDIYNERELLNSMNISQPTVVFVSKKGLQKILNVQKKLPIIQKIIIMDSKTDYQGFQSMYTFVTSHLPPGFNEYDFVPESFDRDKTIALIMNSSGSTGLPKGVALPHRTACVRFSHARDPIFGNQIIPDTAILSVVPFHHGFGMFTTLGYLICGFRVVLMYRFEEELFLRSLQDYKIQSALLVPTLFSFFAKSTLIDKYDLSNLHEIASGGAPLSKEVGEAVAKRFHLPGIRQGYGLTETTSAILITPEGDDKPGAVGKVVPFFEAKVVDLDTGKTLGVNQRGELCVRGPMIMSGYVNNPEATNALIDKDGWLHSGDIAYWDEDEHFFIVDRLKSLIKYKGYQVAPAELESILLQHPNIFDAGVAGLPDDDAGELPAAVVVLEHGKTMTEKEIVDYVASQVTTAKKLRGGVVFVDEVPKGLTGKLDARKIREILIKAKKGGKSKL
#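 Substrate buffer containing 10 uM ATP (pH 7.2 imidazole, Mg2+, KCl, detergent, BSA) is dispensed, compound pinned in, then luciferase/luciferin detector mix added. After 8 min at ambient temperature, light output is measured.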
# An asterisk follows results filed as active; i = inactive; ? = inconclusive; / = no result shown; [ ] = dose if it differs, or a comment. Unless noted, % is scaled to controls: 0 for no effect and ±100 for the full control effect; potency is read from the fitted curve at half-maximal effect.
SMILES,PK Bst,FLuc inh
O=C(CCN1CCN(C/C=C/c2ccccc2)CC1)Nc1ccccc1,/,2%
CCOc1ccc(-c2cc(C(=O)N3CCN(C)CC3)c3ccccc3n2)cc1,3.1*,2µM*
Cc1cc(=O)n2[nH]c(-c3ccc(F)cc3)cc2n1,i,?
CCOC(=O)c1cc(-c2ccc(N)cc2)sc1N,?,13µM*
O=C(O)c1cccc(COCC(F)(F)C(F)F)c1,>57,0%
COc1ccc(C(CNC(=O)COc2ccccc2OC)N(C)C)cc1OC (centres undefined),>57,-4%
O=C(c1ccccc1)N(CCN1CCOCC1)C1(C(=O)Nc2ccccc2)CCCCC1,>57,2%
COc1cc(NC(=O)CS(=O)(=O)c2ccccc2)cc(OC)c1OC,>57,0%
Cc1cc(C)c2c(N)c(C(=O)Nc3nccs3)sc2n1,/,0.5µM*
COc1ccc2nc(SCC(N)=O)[nH]c2c1,>57,0%
Cc1cc(OCC(=O)C(C)(C)C)c2c(C)c(C)c(=O)oc2c1,/,3%
CC(=O)N1CCc2c(sc(NC(=O)c3ccc(S(=O)(=O)N(C)C)cc3)c2C#N)C1,/,-7%
COc1cccc(-c2nc(-c3ccccc3)no2)c1,9*,10µM*
CC(C)(C)Cc1nc(-c2ccccn2)no1,>57,-3%
CCNS(=O)(=O)c1ccc(NC(=O)Cc2ccc(F)cc2)cc1,>57,-1%
CN(C)c1ccc(NC(=O)Nc2ccc3snnc3c2)cc1,>57,-17%
COc1ccc(OC)c(-n2cnc3cc(C(=O)O)ccc32)c1,>57,0%
O=c1/c(=C/c2ccccn2)sc2nc3ccccc3n12,/,0.25µM*
CCOc1ccc(NC(=O)c2nnn(CC(=O)Nc3ccccc3OC)c2N)cc1,/,5µM*
Nn1c(Nc2ccccc2)nc2ccccc21,/,13µM*
COc1ccc(C2OC(=O)CC2C(=O)N2CCN(c3cc(Cl)ccc3C)CC2)cc1OC (centres undefined),/,0%
Cc1nn(-c2nc3ccccc3s2)c(N)c1-c1ccc(Cl)cc1,7.8*,-17%
CCc1c(C)sc(NC(=O)c2cnn3cccnc23)c1C#N,>57,1%
N[C@H](CO)C(=O)NCC(=O)O,/,2%[11.4 µM]
COCC(=O)/C=C1\Sc2ccccc2N1C,>57,-1%
SMILES,PK Bst,FLuc inh
CCOC(=O)N1CCN(C(=O)CSc2nnc(-c3ccc(C)c(C)c3)o2)CC1,/,-10%
O=C(Cc1coc2ccc3ccccc3c12)N1CCN(c2ncccn2)CC1,11*,-33%
O=C(O)/C=C\c1c2ccc(=O)c(O)c-2oc2c(O)c(O)ccc12,/,-4%[11.4 µM]
N#Cc1c(-c2ccccc2)nc(N2CCOCC2)[nH]c1=O,>57,-2%
Cn1ccnc1SCc1cn2ccccc2n1,>57,-13%
O=C(CCCCC(=O)Nc1c(I)cc(I)c(C(=O)O)c1I)Nc1c(I)cc(I)c(C(=O)O)c1I,/,5%[25.5 µM]
Cc1ccsc1C(=O)OC1CCOC1=O (centres undefined),>57,-36%
Cc1ccc2nc(-c3ccccc3)cn2c1,0.39*,0.25µM*
CCOc1ccc(NC(=O)c2oc3ccccc3c2NC(=O)C2CC2)cc1,>57,-2%
CN(C)c1nc2c(c(=O)n(C)c(=O)n2C)n1Cc1ccccc1,>57,3%
O=C(Nc1ccc(Cl)cc1)c1ccncc1,/,-1%
CN(C)Cc1ccccc1-c1nccc(Nc2ccc(F)cc2)n1,/,-1%[2.29 µM]
C/C(=N\O)c1ccc2c3c([nH]c2c1)CCCC3,/,16µM*
CN1CCN(c2ccc(Cl)cc2NC(=O)c2cccc(S(=O)(=O)N(C)C)c2)CC1,>57,3%
CS(=O)(=O)c1cccc(C(=O)NCc2ccccc2)c1,>57,1%
CC(C)Nc1oc(-c2cccc3ccccc23)nc1C#N,>57,20µM*
COCc1nc2ccccc2n1Cc1ccc(Br)cc1,>57,3%
CCN1CCN(Cc2ccccc2NC(=O)Nc2ccc(C)cc2)CC1,>57,3%
COC(=O)c1ccc(-c2nc(-c3cccs3)no2)cc1,/,1.6µM*
CCC(=O)Nc1ccc2oc(-c3cccc(C)c3)nc2c1,2.1*,2.5µM*
Cn1c(=O)c2nc(-c3ccccc3)oc2c2ccccc21,0.43*,-3%
O=C(Nc1cccc(F)c1)N1CCC2(CC1)CCN(C(=O)c1cccc(F)c1)CC2,/,0%[11.4 µM]
CCOc1ccc(CCNC(=O)C2CC(=O)N(C3CCCC3)C2)cc1OCC (centres undefined),>57,1%
O=C(NCc1ccc2c(c1)OCO2)c1ccccn1,>57,0%
Cc1cc(=O)n2[nH]c(-c3ccc(Cl)cc3)cc2n1,?,16µM*
SMILES,PK Bst,FLuc inh
C=C(C)c1cccc(C(C)(C)NC(=O)NCCCN2CCCC2=O)c1,>57,4%
COc1ccc2nc(N3CCCCC3)c(C#N)cc2c1,i,25µM*
c1ccc2[nH]c(-c3cscn3)nc2c1,>26,-18%[25.5 µM]
O=C(c1cc(-c2ccccc2)nc2ccccc12)N1CCOCC1,/,-7%
COCCCn1cnc2c(c1=O)c1nc3ccccc3nc1n2-c1ccccc1,>57,1%
C/C(CCN1CCCCc2nc(C)c(C)cc21)=N\O[C@@H](C)CN1CCCc2nc(C)c(C)cc21,/,1%[11.4 µM]
COc1ccccc1C(=O)Nc1ccccn1,?,16µM*
Brc1ccc(C2Nc3cccc4cccc(c34)N2)o1,/,-17%
O=c1c2cccc3c2c(nn1CN1CCOCC1)-c1ccccc1-3,2.9*,0%
O=C(CSc1nc2ccccc2c(=O)n1C1CC1)NCc1ccccc1,>57,1%
CC(C)(C)c1ccc(-c2nnc(SCC(=O)O)n2N)cc1,/,16µM*
O=C(NCCO)c1ccc2[nH]c3c(c2c1)CCCC3,/,16µM*
Cc1ccc(NC(=O)NC(=O)CN2C(=O)NC3(CCCCCCC3)C2=O)c(C)c1,>57,0%
S=C(c1ccc(-c2ccccc2Cl)o1)N1CCOCC1,/,16µM*
c1csc(-c2ncc3ccccn23)c1,/,-3%
Cc1ccc(C2CCN(C(=O)Nc3ccccc3)C2)cc1 (centres undefined),/,25µM*
O=C(OCC#CCSc1nnc(-c2ccc(Br)cc2)o1)c1ccco1,>57,-1%
CCN(C(=O)CSc1nnc(-c2ccccc2Cl)n1C1CCCC1)C1CCS(=O)(=O)C1 (centres undefined),>57,-28%
COCCNC(=O)C(OC(=O)c1ccco1)c1ccccc1OC (centres undefined),>57,-2%
COc1cc(C(=O)Nc2cccc(-c3nc4cc(C)ccc4o3)c2C)cc(OC)c1OC,/,-28%
c1ccc(CCn2nnnc2C(c2cccnc2)N2CCN(c3ccccc3)CC2)cc1 (centres undefined),>57,2%
COc1cccc(C(=O)Nc2c(C)n[nH]c2C)c1,>57,4%
Cc1nc(SCC(=O)c2ccccc2)n[nH]1,>57,0%
COc1ccc(C(=O)Nc2cc(OC)ccc2OC)cc1,/,20µM*
Cc1cc(NCCCN2CCOCC2)n2ncc(-c3ccccc3)c2n1,/,13µM*
SMILES,PK Bst,FLuc inh
COCCn1c(C)cc(C(=O)COC(=O)c2cc3c(s2)CCC3)c1C,>57,-5%
Nc1ccccc1C(=O)/C=C\c1ccc2c(c1)OCO2,/,3.2µM*
COCCOC(=O)C1=C(C)N=C2SCCC(=O)N2C1/C=C/c1ccccc1 (centres undefined),>57,0%
O=C(Nc1nc(-c2cccnc2)cs1)c1ccc(S(=O)(=O)N2CCOCC2)cc1,>57,-1%
COc1cc(-c2nnc3sc(-c4ccco4)nn23)cc(OC)c1OC,/,1%
CC(=O)C1=C(C)OC(N)=C(C#N)C1c1ccco1 (centres undefined),>57,0%
CCOc1ccccc1NC=C1C(=O)OC(C)(C)OC1=O,>57,-3%
CCc1ccc(OCc2nc(-c3ccccn3)no2)c(Br)c1,?,13µM*
